35 molecules from the supplement of paper PMC10600219 can be followed below.

Where a name gives a salt, the structure may show the parent alone. The full ranking holds about 2,800 compounds; the median of “cell viability relative to vehicle” is about 1.1, and the lowest 2% start at about 0.19. This is one part of a sample in which the lowest values are shown more often than they occur.

For the experiment, the system named is NCI-H2228 parental. The experiment is described as follows: cell viability relative to vehicle (fraction of vehicle); NCI-H2228 is an ALK-positive lung cancer line and DTP means drug-tolerant persister; higher = less growth inhibition. Conditions: 100 nM; treatment time 6 days. Put shortly:
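Drug-tolerant persister NCI-H2228 cells, produced by 13 days in 1000 nM of a targeted drug, and their parental counterparts were seeded into 384-well plates and, the following day, given the 3114-agent TargetMol anti-cancer compound library at 100 nM or DMSO vehicle. After 6 days, the CellTiter-Glo 3D Cell Viability Assay was used to read ATP. Each entry reports viability compared with vehicle-treated cells.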
For the molecule `CC(C)[C@]12O[C@H]1[C@@H]1O[C@]13[C@]1(O[C@H]1C[C@H]1C4=C(CC[C@@]13C)C(=O)OC4)[C@@H]2O` [Triptolide], the cell viability came to 0.121.
In the case of `CC1(C)C(C(=O)Nc2ccc(S(=O)(=O)c3ccc(NC(=O)C4C(C)(C)C4(C)C)cc3)cc2)C1(C)C` it was 0.839; in that of `COc1cc([C@@H]2c3cc4c(cc3[C@H](O)[C@H]3COC(=O)[C@H]23)OCO4)cc(OC)c1O` [4'-Demethylpodophyllotoxin], 0.68.
For the molecule `C[C@H](Nc1ncnc2[nH]cnc12)c1nc2ccc(F)cc2c(=O)n1-c1ccccc1` [Acalisib], the cell viability is 1.02.
As for `CC[C@@]1(O)C(=O)OCc2c1cc1n(c2=O)Cc2cc3ccccc3nc2-1` [(S)-(+)-Camptothecin], the cell viability is 0.0882.
In the case of `CC1(C)C(=O)N(c2ccc(C#N)c(C(F)(F)F)c2)C(=O)N1CCCCO` it was 1.27.
Take `Oc1cc(O)cc(/C=C/c2ccc(O)cc2O)c1` [Oxyresveratrol]: the cell viability is 0.982.
Next, `O=C(O)CNC(=O)C1C(=O)N(C2CCCCC2)C(=O)N(C2CCCCC2)C1=O` [Daprodustat]: 1.04; `COc1ccc(/C=C2\CCCN=C2c2cccnc2)c(OC)c1` [GTS 21 dihydrochloride]: 1.13; `CC(=O)OC12COC1CC(O)C1(C)C(=O)C(O)C3=C(C)C(O)CC(O)(C(OC(=O)c4ccccc4)C21)C3(C)C` (stereo not given) [10-Deacetylbaccatin III]: 1.13.
In the case of `C[C@@]12C[C@@H](c3ccoc3)OC(=O)[C@@H]1CC[C@]1(C)[C@H]2[C@@H]2C=C[C@@]1(O)C(=O)O2` [Columbin], the cell viability was determined as 1.06.
With `C[C@H]1CCC2N(C1)C[C@H]1C3CC4[C@@H](CC(=O)C5C[C@@H](O)CC[C@@]54C)C3CCC1[C@]2(C)O` (stereo not given in full) [Peiminine], the cell viability came out at 1.12.
Next, `Cc1c([C@H](C)[C@@H]2NC[C@@H](C)C[C@H]2O)ccc2c1C[C@H]1[C@H]2CC=C2C[C@@H](O)CC[C@@]21C` [Veratramine]: 1.12.
Next, `CC(C)[C@H](N)C(=O)N1CCC[C@H]1B(O)O` [Talabostat mesylate]: 0.987; `C[C@]12CC[C@H](O)C[C@H]1CC[C@@H]1[C@@H]2CC[C@]2(C)[C@@H](c3ccc(=O)oc3)CC[C@]12O` [Bufalin]: 0.423.
Next, `CC(=O)OC(C)(C)/C=C/C(=O)[C@](C)(O)[C@H]1[C@H](O)C[C@@]2(C)[C@@H]3CC=C4[C@H](C[C@H](O)C(=O)C4(C)C)[C@]3(C)C(=O)C[C@]12C` [Cucurbitacin B]: 0.223; `O=C(CBr)c1ccc(O)cc1` [PTP Inhibitor I]: 1.01.
For the molecule `COc1ccc(/C=C/c2cc(OC)cc(OC)c2)cc1` [Trimethoxystilbene], the cell viability is 1.05.
Next, `CN1[C@H]2C[C@H](OC(=O)[C@H](CO)c3ccccc3)C[C@@H]1[C@@H](O)C2` [Anisodamine]: 1.1.
For `C/C(=C\c1csc(C)n1)[C@@H]1C[C@@H]2O[C@]2(C)CCC[C@H](C)[C@H](O)[C@@H](C)C(=O)C(C)(C)[C@@H](O)CC(=O)O1` [Epothilone B], the cell viability is 0.141.
In the case of `Cn1c(CCCCCCC(=O)NO)nc2cc(N(CCCl)CCCl)ccc21` [Minomustine] it was 1.12; in that of `O=C(O)CCCCCCCCCO` [10-Hydroxydecanoic Acid], 1.17; in that of `CC(=O)O[C@H]1C(=O)[C@@]2(C)[C@H]([C@H](OC(=O)c3ccccc3)[C@]3(O)C[C@H](O)C(C)=C1C3(C)C)[C@]1(OC(C)=O)CO[C@@H]1C[C@@H]2O` [Baccatin III], 0.968.
Next, `CN(C(=O)/C=C/c1ccoc1)[C@@H]1CC[C@@]2(O)[C@H]3Cc4ccc(O)c5c4[C@@]2(CCN3CC2CC2)[C@H]1O5` [Nalfurafine hydrochloride]: 0.993; `COc1cc([C@@H]2c3cc4c(cc3[C@@H](O)[C@H]3COC(=O)[C@H]23)OCO4)cc(OC)c1O` [4'-Demethylepipodophyllotoxin]: 0.402; `C/C(=C\c1csc(C)n1)[C@@H]1C[C@@H]2O[C@@H]2CCC[C@H](C)[C@H](O)[C@@H](C)C(=O)C(C)(C)[C@@H](O)CC(=O)O1` [Epothilone A]: 0.0991.
Regarding `N#Cc1c(Oc2cccc(OS(=O)(=O)CCCC(F)(F)F)c2)cccc1C(F)(F)F`, the cell viability was 1.01.
In the case of `C[C@H]1CCC/C=C/[C@@H]2C[C@H](O)C[C@H]2[C@H](O)/C=C/C(=O)O1` [Brefeldin A] it was 0.0967; in that of `Clc1ccc(OC[C@H]2CCN2)cn1` [Tebanicline hydrochloride], 1.12; in that of `CN[C@@H](Cc1c[nH]c2ccccc12)C(=O)O` [Abrine], 1.08.
In the case of `Cn1c(COP(=O)(NCCBr)NCCBr)cnc1[N+](=O)[O-]` [Evofosfamide] it was 1.15.
Next, `C=C1CC[C@H]2[C@@H](/C=C(\C)C(=O)[C@@]3(O)C[C@H](C)[C@H](O)[C@@H]3[C@@H]1O)C2(C)C` [Lathyrol]: 1.09; `C/C=C(\C)C(=O)N[C@@H](c1ccccc1)[C@@H](O)C(=O)O[C@H]1C[C@@]2(O)[C@@H](OC(=O)c3ccccc3)[C@@H]3[C@]4(OC(C)=O)CO[C@@H]4C[C@H](O)[C@@]3(C)C(=O)[C@H](OC(C)=O)C(=C1C)C2(C)C` [Cephalomannine]: 0.129; `CCc1c2c(nc3ccccc13)-c1cc3c(c(=O)n1C2)COC(=O)[C@]3(O)CC` [7-Ethylcamptothecin]: 0.054.
As for `Clc1ccc(C(OCCN2CCCCC2)c2ccccc2)cc1` (stereo not given) [Cloperastine hydrochloride], the cell viability worked out at 1.15.
